Source: PubChem (Sanford-Burnham Center for Chemical Genomics)
An excerpt weighted towards active compounds, which were near 6.3% of everything screened.
Mdm2 MdmX PPI: inhibitors of human Mdm2-MdmX association, primary screen, cell-based, luminescence, split luciferase, SaOS-2, uHTS; 330,000 tested, 3% active; Protein Mdm4 (Homo sapiens) + E3 ubiquitin-protein ligase Mdm2 (Homo sapiens), …; SaOS-2 split-luciferase Mdm2/MdmX complementation; AID 485346, 2010; inhibition, % at 8 µM;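 active means inhibition of at least 50% at 8 µM in the primary screen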
Target sequence (O15151 whole entry, looked up): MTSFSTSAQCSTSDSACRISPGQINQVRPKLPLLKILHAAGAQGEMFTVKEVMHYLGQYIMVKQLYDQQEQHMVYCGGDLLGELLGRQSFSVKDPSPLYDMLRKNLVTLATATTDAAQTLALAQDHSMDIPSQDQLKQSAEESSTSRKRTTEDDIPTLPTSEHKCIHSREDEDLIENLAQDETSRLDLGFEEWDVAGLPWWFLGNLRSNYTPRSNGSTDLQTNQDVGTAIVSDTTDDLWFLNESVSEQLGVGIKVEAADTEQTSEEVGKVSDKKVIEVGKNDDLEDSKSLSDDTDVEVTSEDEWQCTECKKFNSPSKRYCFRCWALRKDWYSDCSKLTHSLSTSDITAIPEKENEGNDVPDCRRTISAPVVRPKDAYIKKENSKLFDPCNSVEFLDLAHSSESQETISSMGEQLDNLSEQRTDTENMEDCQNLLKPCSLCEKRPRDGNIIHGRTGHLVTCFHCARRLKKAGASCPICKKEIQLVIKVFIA
Target sequence (Q00987 whole entry, looked up): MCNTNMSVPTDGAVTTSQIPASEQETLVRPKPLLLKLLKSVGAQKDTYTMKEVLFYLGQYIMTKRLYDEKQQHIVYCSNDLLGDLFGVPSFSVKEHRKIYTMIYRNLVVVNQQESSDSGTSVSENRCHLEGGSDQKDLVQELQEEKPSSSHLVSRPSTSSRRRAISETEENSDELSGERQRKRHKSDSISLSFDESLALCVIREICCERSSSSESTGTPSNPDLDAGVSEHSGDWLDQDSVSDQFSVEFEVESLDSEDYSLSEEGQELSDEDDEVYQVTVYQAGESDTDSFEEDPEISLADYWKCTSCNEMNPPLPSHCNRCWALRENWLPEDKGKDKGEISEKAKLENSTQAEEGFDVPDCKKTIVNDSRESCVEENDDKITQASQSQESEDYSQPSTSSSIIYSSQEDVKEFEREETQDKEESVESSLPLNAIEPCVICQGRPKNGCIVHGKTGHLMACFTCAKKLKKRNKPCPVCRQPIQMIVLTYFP
MPTP inh: mitochondrial permeability transition pore inhibitors, primary screen, biochemical, isolated mouse mitochondria, absorbance. AID 602449, 2012. 360,000 tested, 1.4% active. Ca2+ swelling absorbance, 30 min. inhibition, % at 10 µM;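 active means inhibition of 50% or more, scaled per plate between neutral and stimulator controls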;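 further: 0% = DMSO wells given calcium and 100% = 1 mM EGTA wells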
tim23-1 inh: growth inhibitors of tim23-1 mutant yeast, primary screen, luminescence, uHTS; S. cerevisiae tim23-1 growth, BacTiter-Glo luminescence, 24 h; inhibition, % at 20 µM; 330,000 tested, 1.3% active; AID 463212, 2010;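 active means growth inhibition of the mutant yeast at or above 50%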;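 further: temperature-sensitive mutant grown at 25 °C; plate controls were DMSO-treated mutant yeast for no effect and medium wells lacking yeast for full effect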
tim10-1 inh: growth inhibitors of tim10-1 mutant yeast, primary screen, luminescence, uHTS; S. cerevisiae tim10-1 ts strain growth, BacTiter-Glo, 24 h; inhibition, % at 20 µM; 330,000 tested, 2.2% active;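 active means inhibition of at least 40%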;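 further: mutant grown at 25 °C; 0% = DMSO wells with yeast and 100% = wells holding no yeast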
TIM10 inh: growth inhibitors of isogenic TIM10 control yeast, primary screen, counter-screen for tim10-1 yeast inhibitor project, luminescence, uHTS; S. cerevisiae TIM10 strain growth, BacTiter-Glo luminescence, 24 h; inhibition, % at 10 µM; 330,000 tested, 1.4% active;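 active means inhibition of 40% or more at the single tested concentration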;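 further: wild-type TIM10 isogenic control strain grown at permissive 25 °C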
tim10-1 confirm: growth inhibitors of tim10-1 mutant yeast, confirmation, single concentration, luminescence, S. cerevisiae; shares compounds with tim10-1 inh; S. cerevisiae tim10-1 ts strain growth, BacTiter-Glo, 24 h; inhibition, % at 20 µM; 7,400 tested, 56% active; AID 463213, 2010;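 active means inhibition of yeast growth at or above a set limit in either of two repeat tests at 20 µM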;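 further: tim10-1 mutant grown at permissive 25 °C to find synthetic lethal compounds; 0% = DMSO yeast wells and 100% = medium wells without yeast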
* hit, by the source's call; x = not tested or not shown.

SMILES | Mdm2 MdmX PPI | MPTP inh | tim23-1 inh | tim10-1 inh | TIM10 inh | tim10-1 confirm
Cc1ccc(Cl)cc1N1CCN(C(=O)C2(S(=O)(=O)c3ccc(Cl)cc3)CC2)CC1 | 23 | 2 | 27 | 40* | 30 | 27
C[C@@H]1CCCN1[C@H]1CS(=O)(=O)N[C@@H]1COCc1ccccc1 | x | -2 | x | x | x | x
Cc1cc(Cl)cc(Cl)c1OCC(=O)NCc1ccco1 | -20 | 0 | 49 | 50* | 35 | 40*
O=C(Oc1c(CN2CCOCC2)cc(Cl)c2cccnc12)c1ccccc1 | 47 | 0 | 42 | 51* | 36 | 20
CCOC(=O)[C@@H]1CSCCS(=O)(=O)N1Cc1ccccc1Br | x | 9 | x | x | x | x
N/C(Cc1cccc2ccccc12)=N\OC(=O)COc1ccccc1 | -3 | 1 | 41 | 38 | 33 | x
Cc1noc(C)c1CSCC(=O)Nc1nc(-c2ccc(F)c(F)c2)cs1 | 30 | 7 | 25 | 40* | 36 | 29
Nc1sccc1C(=O)NCc1ccccc1 | x | 1 | x | x | x | x
CCCC/C(O)=C1\C(=O)CC(C)(C)CC1=Nc1ccccc1OC | 21 | 2 | 31 | 41* | 26 | 26
CCOc1ccc(Cl)cc1-c1cc(C(=O)NCc2ccccc2OC)[nH]n1 | x | -1 | x | x | x | x
CCOc1ccc(-c2cc(C(=O)Nc3ccc(F)cc3)[nH]n2)c(C)c1 | x | -1 | x | x | x | x
Cc1ccccc1C(=O)NNC(=S)NC(=O)c1cccs1 | 19 | 2 | 24 | 53* | 34 | 21
COC(=O)CN1C(=O)S/C(=C/c2ccc(N3CCCCC3)o2)C1=O | -22 | 5 | 33 | 54* | 25 | 51*
O=C(Nc1ccccc1N1CCCCC1)c1ccc([N+](=O)[O-])o1 | 29 | 0 | 29 | 51* | 34 | 51*
Cc1cccc(NC(=O)c2nc[nH]c2C(=O)NCCCCCNC(=O)OC(C)(C)C)c1 | 32 | -2 | 21 | 16 | 15 | x
COC(=O)[C@@]12C[C@@H](CC(=O)N3CCOCC3)C(=O)N(Cc3ccco3)C1=CCC(C)(C)C2 | x | 0 | x | x | x | x
COC(=O)c1sc(NC(=O)c2ccc(Cn3cc(Cl)cn3)o2)c(C#N)c1C | 15 | 5 | 20 | 44* | 13 | 30*
N#C/C(=C\C1CC=CCC1)c1nc2ccccc2[nH]1 (stereo unspecified) | -6 | 28 | 14 | 8 | -2 | x
Cn1c(N/N=C/c2cccs2)nc2c1c(=O)n(Cc1ccccc1)c(=O)n2C | -11 | 0 | 22 | 40* | 25 | 22
FCCCOc1ccc(-c2nccc(-c3ccc(Cl)cc3)n2)cc1 | 9 | 3 | -1 | 12 | 5 | x
C=CCc1c(C)nc(SC)nc1Nc1ccccc1 | -10 | 3 | 35 | 44* | 20 | 27
O=C(NN1C(=O)c2cc(Br)ccc2NC1c1ccccc1Cl)c1ccncc1 (stereo unspecified) | -32 | 2 | 1 | 16 | 8 | x
COc1ccc(C2(C)C(C#N)C(=O)NC(=O)C2C#N)cc1 (stereo unspecified) | x | 1 | x | x | x | x
C=CC[n+]1c(/C=C/c2ccc(OC(C)=O)c(OC)c2)ccc2ccccc21 | 7 | 26 | 34 | 57* | 21 | 38*
O=c1ccn([C@@H]2O[C@H](CNCc3cccn3-c3ccncc3)[C@@H](O)[C@H]2O)c(=O)[nH]1 | x | -2 | x | x | x | x
SMILES | Mdm2 MdmX PPI | MPTP inh | tim23-1 inh | tim10-1 inh | TIM10 inh | tim10-1 confirm
CCOc1ccc(NC(=O)C(C)Oc2ccccc2C(=O)Nc2cccc(Cl)c2Cl)cc1 (stereo unspecified) | 19 | 3 | 10 | 41* | 19 | 10
COC(=O)C[C@@H]1CC[C@H](NC(=O)Nc2cccc(F)c2)[C@@H](CO)O1 | x | 1 | x | x | x | x
CCOc1cc(C2Nc3cccc4cccc(c34)N2)ccc1O | 13 | 3 | 37 | 51* | 32 | 29
CCN(C(=O)CSc1nc2cc(C(=O)O)ccc2c(=O)n1-c1ccccc1F)C1CCS(=O)(=O)C1 (stereo unspecified) | x | -1 | x | x | x | x
COC(=O)[C@]12CCCCC=C1N(CCc1ccc(OC)c(OC)c1)C(=O)[C@H](CC(=O)N1CCOCC1)C2 | x | 0 | x | x | x | x
COc1cccc(N2CCN(C3CC(=O)N(c4ccc(F)c(Cl)c4)C3=O)CC2)c1 (stereo unspecified) | 30 | -1 | 47 | 41* | 28 | 26
Cc1cc(-n2c(C)cc(C(=O)CSc3nncn3C)c2C)no1 | -12 | 0 | -12 | -6 | -10 | x
COc1ccc(NC(=O)c2cc(-c3sc(NC(=O)c4ccccc4)nc3C)n(CCO)n2)cc1 | x | 0 | x | x | x | x
CC(=O)Nc1ccc(N2S(=O)(=O)c3ccccc3S2(=O)=O)cc1 | 8 | -2 | 24 | 41* | 24 | 17
Cc1ccc(S(=O)(=O)CCc2nnc(NC(=O)c3ccccn3)s2)cc1 | 10 | 0 | 19 | 44* | 8 | 29
N/C(=N\OC(=O)CCCOc1ccccc1)c1cccc([N+](=O)[O-])c1 | 11 | 0 | 32 | 55* | 26 | 46*
CCCCCCc1cc2cc(C(N)=O)c(=N)oc2cc1O | 8 | x | 13 | 42* | 15 | 18
C/C=C/c1cccc(-c2nc(C(=O)N3CCCCC3)cc3c2[C@H](CCO)N(C(=O)NC(C)C)C3)c1 | x | 1 | x | x | x | x
CCOC(=O)c1ccc(S(=O)(=O)N2CCN(CC(=O)NC(=O)NC3CCCCC3)CC2)cc1 | -7 | 3 | 11 | 44* | 16 | 28
CC1=C(C(=O)N(C)C)CC(CC(=O)NCc2cccs2)C(=O)N1Cc1ccc(C(C)(C)C)cc1 (stereo unspecified) | x | -1 | x | x | x | x
COc1ccc(/C=N/N(Cc2ccccc2)c2ccccc2)cc1O | -15 | 6 | 30 | 51* | 39 | -21
COc1ccc(S(=O)(=O)N2CCOC23CCN(S(=O)(=O)c2ccc(F)cc2)CC3)cc1 | 19 | -1 | 45 | 47* | 19 | 31
CNS(=O)(=O)c1cccc(C(=O)OCC(=O)NC(C)CCc2ccccc2)c1 (stereo unspecified) | 6 | 1 | 3 | 12 | 0 | x
CCOc1cccc(-c2nn3c(-c4ccco4)nnc3s2)c1 | -14 | 6 | 13 | 42* | 26 | 25
Cc1ccnc(NC(=O)c2cccc(OC(F)F)c2)n1 | 0 | 0 | 9 | -1 | 4 | x
